Common to all, as to experiment: NCI-60 one-dose screen, 48 h (100 = growth as untreated, 0 = no growth, -100 = all killed)
One assay deals with NCI-H23 lung. The conditions noted are these: 10 µM unless noted.
The next assay has as its system NCI-H226 lung. The settings on record: 10 µM unless noted.
For a further assay, the system named is NCI-H322M lung. The settings on record: 10 µM unless noted.
For another assay, the system named is HOP-62 NSCLC. The conditions noted are these: 10 µM unless noted.
The next assay relates to NCI-H460 lung. The conditions noted are these: 10 µM unless noted.
For a further assay, the system named is HOP-92 NSCLC. The conditions noted are these: 10 µM unless noted.
The next assay relates to NCI-H522 lung. The settings on record: 10 µM unless noted.
In another assay the test system is A549/ATCC NSCLC. The conditions noted are these: 10 µM unless noted.
In the next assay the test system is 786-0 renal. The conditions noted are these: 10 µM unless noted.
The next assay concerns COLO 205 colon. The conditions noted are these: 10 µM unless noted.
In a further assay the test system is DU-145 prostate. The settings on record: 10 µM unless noted.
For another assay, the system named is MALME-3M melanoma. The settings on record: 10 µM unless noted.
A further assay relates to MDA-MB-231 breast. The settings on record: 10 µM unless noted.
For the next assay, the system named is RXF 393 renal. The conditions noted are these: 10 µM unless noted.
For another assay, the system named is SF-268 CNS. The settings on record: 10 µM unless noted.
A further assay deals with SF-295 CNS. The settings on record: 10 µM unless noted.
For another assay, the system named is SF-539 CNS. The settings on record: 10 µM unless noted.
Another assay deals with UACC-257 melanoma. The settings on record: 10 µM.
Another assay deals with M14 melanoma. The settings on record: 10 µM unless noted.
The next assay deals with K-562 leukemia. The conditions noted are these: 10 µM unless noted.

Our source for the growth values is PubChem BioAssay (NCI).

SMILES strings stand for the structures. Compounds without any hit were thinned out: in the full panel of roughly 83,000, 20% have a hit.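 Method: cells in 96-well plates; compound added at one concentration; 48 h incubation; percent growth measured; values under 10 scored active.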 Unmarked numbers belong to inactive results. Active and inactive are the calls of the source.

Take `CNC(=O)c1cc(Oc2ccc3nc(NC(=O)c4cccc(C(F)(F)F)c4)sc3c2)ccn1`: the growth in the assay with NCI-H23 lung is 101%; in the assay with NCI-H226 lung, 104%; with NCI-H322M lung, 103%; in the assay with HOP-62 NSCLC it was 117%; in the assay on NCI-H460 lung, 103%; in the assay on HOP-92 NSCLC, 110%. The growth with NCI-H522 lung was 98.9%; with A549/ATCC NSCLC it was 101%; in the assay on 786-0 renal, 97.2%; in the assay with COLO 205 colon it was 112%; in the assay with DU-145 prostate, 101%; in the assay on MALME-3M melanoma, 97.2%. The growth with MDA-MB-231 breast was 104%; in the assay with RXF 393 renal it was 106%; in the assay with SF-268 CNS it was 98%; in the assay on SF-295 CNS, 92.6%; in the assay with SF-539 CNS, 99.4%; in the assay with UACC-257 melanoma, 104%. The growth in the assay with M14 melanoma was 96.6%.

`C=CCn1c(SCC(=O)Nc2cccc(C(=O)/C=C/c3ccc(Br)cc3)c2)nc2ccccc2c1=O`: the growth in the assay with NCI-H23 lung was 85.1%; in the assay on NCI-H226 lung it was 94.1%; with NCI-H322M lung it was 86.6%; in the assay on HOP-62 NSCLC, 96.8%; with NCI-H460 lung, 94.9%; in the assay on HOP-92 NSCLC, 78.4%. Besides, the growth was 75.3% with NCI-H522 lung; 86.4% in the assay with A549/ATCC NSCLC; 97.7% in the assay with 786-0 renal; 111% with COLO 205 colon; 95.7% in the assay with DU-145 prostate; 72.7% with MALME-3M melanoma. Also, the growth in the assay with MDA-MB-231 breast is 81.2%; in the assay with RXF 393 renal, 71.1%; in the assay on SF-268 CNS, 90.3%; with SF-295 CNS, 91.4%; in the assay on SF-539 CNS, 66.6%; with UACC-257 melanoma, 105%. The growth in the assay with M14 melanoma is 85.4%.

As for `COc1ccc(-c2cc(-c3cccc4ccccc34)n3c(n2)nc2ccccc23)cc1`, the growth in the assay on NCI-H23 lung is 62.2%; in the assay with NCI-H226 lung it was 49.1%; with NCI-H322M lung, 73.5%; with HOP-62 NSCLC it was 26%; in the assay with NCI-H460 lung, 13.5%; in the assay on HOP-92 NSCLC it was 38.4%. For the same molecule, the growth was 50.3% in the assay with NCI-H522 lung; 29% in the assay with A549/ATCC NSCLC; 36.5% in the assay with 786-0 renal; 74% in the assay with COLO 205 colon; 37.8% in the assay on DU-145 prostate; 37.2% with K-562 leukemia. Also, the growth was 32.4% in the assay with MALME-3M melanoma; 78.2% in the assay on MDA-MB-231 breast; 46.6% in the assay on SF-268 CNS; 20.2% with SF-295 CNS; 45.7% in the assay with SF-539 CNS; 68.8% in the assay on UACC-257 melanoma. In addition, in the assay with M14 melanoma, the growth is 52.1%.

For `C=CCn1c(SCC(=O)Nc2cccc(C(=O)/C=C/c3ccc(C)cc3)c2)nc2ccccc2c1=O`, the growth is 81.3% in the assay with NCI-H23 lung; 92.6% in the assay on NCI-H226 lung; 92.1% in the assay with NCI-H322M lung; 113% in the assay with HOP-62 NSCLC; 94.8% in the assay on NCI-H460 lung; 103% in the assay on HOP-92 NSCLC. The growth is 83.8% in the assay with NCI-H522 lung; 82.3% in the assay on A549/ATCC NSCLC; 98.9% in the assay with 786-0 renal; 109% in the assay with COLO 205 colon; 95.9% with DU-145 prostate; 106% with MALME-3M melanoma. Besides, the growth in the assay with MDA-MB-231 breast is 92.8%; in the assay on RXF 393 renal, 77.7%; in the assay with SF-268 CNS it was 90.6%; in the assay with SF-295 CNS it was 101%; in the assay on SF-539 CNS it was 89.4%; in the assay with UACC-257 melanoma, 96.8%. Besides, the growth with M14 melanoma is 96.7%.

Take `COC(=O)[C@@]1(C)CC[C@]2(C)CC[C@]3(C)C(=CC(=O)[C@@H]4[C@@]5(C)Cc6c(n(CC#CCN7CCN(C)CC7)c7ccccc67)C(C)(C)[C@@H]5CC[C@]43C)[C@@H]2C1`: the growth with NCI-H23 lung was 84.7%; in the assay on NCI-H226 lung it was 98.5%; in the assay on NCI-H322M lung, 91.5%; with HOP-62 NSCLC, 113%; with NCI-H460 lung it was 22.4%; with HOP-92 NSCLC, 83%. The growth in the assay on NCI-H522 lung is 100%; in the assay on A549/ATCC NSCLC it was 69.4%; with 786-0 renal, 67.8%; with COLO 205 colon it was 94.2%; with DU-145 prostate, 54.5%; in the assay with K-562 leukemia, -5.29% (active). Also, the growth was 115% in the assay on MALME-3M melanoma; 67.2% with MDA-MB-231 breast; 86.6% in the assay on SF-268 CNS; 85.9% in the assay with SF-295 CNS; 91.5% in the assay on SF-539 CNS; 106% in the assay with UACC-257 melanoma. The growth in the assay with M14 melanoma was 90.6%.

With `Cc1ccccc1/C=C/c1nn2c(-c3ccoc3C)nnc2s1`, the growth in the assay with NCI-H23 lung is 97.8%; in the assay with NCI-H226 lung, 100%; in the assay on NCI-H322M lung, 99.4%; in the assay with HOP-62 NSCLC, 107%; in the assay with NCI-H460 lung, 102%; with HOP-92 NSCLC it was 93.9%. Also, the growth was 92.4% in the assay with NCI-H522 lung; 90% with A549/ATCC NSCLC; 90.8% with 786-0 renal; 108% in the assay on COLO 205 colon; 103% with DU-145 prostate; 106% with MALME-3M melanoma. The growth with MDA-MB-231 breast was 104%; with RXF 393 renal, 96.2%; in the assay with SF-268 CNS, 101%; with SF-295 CNS, 94%; in the assay with SF-539 CNS, 103%; in the assay on UACC-257 melanoma, 110%. In the assay with M14 melanoma, the growth is 99%.

For `C/C(=C(/c1ccc(O)cc1)c1ccc(OCCN2CCCCCC2)cc1)c1ccccc1`, the growth in the assay with NCI-H23 lung was 45.5%; in the assay on NCI-H226 lung, 75.7%; in the assay with NCI-H322M lung it was 67%; in the assay with HOP-62 NSCLC, 65.8%; in the assay with NCI-H460 lung, 19.2%; in the assay on HOP-92 NSCLC, 45%. Besides, the growth was 65.6% in the assay on NCI-H522 lung; 56.7% in the assay on A549/ATCC NSCLC; 35.5% with 786-0 renal; -86.5% (active) with COLO 205 colon; 74.3% with DU-145 prostate; 2.85% (active) with MALME-3M melanoma. Moreover, the growth with MDA-MB-231 breast is 43.1%; with RXF 393 renal, 26%; in the assay on SF-268 CNS it was 71.3%; in the assay on SF-295 CNS it was 44%; in the assay with SF-539 CNS it was 10.7%; with UACC-257 melanoma, -27% (active). Further, the growth in the assay with M14 melanoma is -3.91% (active).

Consider `C=CCn1c(SCC(=O)Nc2cccc(C(=O)/C=C/c3ccc(Cl)cc3)c2)nc2ccccc2c1=O`, for which the growth was 92.3% in the assay on NCI-H23 lung; 102% in the assay on NCI-H226 lung; 95.6% in the assay with NCI-H322M lung; 113% in the assay with HOP-62 NSCLC; 95.4% in the assay with NCI-H460 lung; 88.7% in the assay on HOP-92 NSCLC. For the same molecule, the growth in the assay with NCI-H522 lung is 81.8%; in the assay on A549/ATCC NSCLC, 85.7%; with 786-0 renal, 98.2%; in the assay on COLO 205 colon, 112%; with DU-145 prostate, 95.1%; in the assay with MALME-3M melanoma, 95.6%. Moreover, the growth in the assay with MDA-MB-231 breast was 81.3%; in the assay on RXF 393 renal, 87%; with SF-268 CNS, 87.3%; in the assay on SF-295 CNS it was 94.7%; in the assay on SF-539 CNS, 85.9%; with UACC-257 melanoma, 102%. In addition, the growth with M14 melanoma is 87.8%.
